The values that follow come from PubChem BioAssay (NCI).

Structures are written as SMILES. Values joined by “and” are separate entries in the source; they are usually repeats but may differ in a detail not shown here. Equal entries are not always repeated. The panel holds about 83,000 compounds, 20% with a hit somewhere; the sample as a whole holds those more often.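 Testing used 96-well plates and a 48-hour single-concentration exposure. Example: -40 means 40% of the starting cells died.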 Active and inactive are the calls of the source.

The test has as its system NCI-H522 lung. The test can be described thus: NCI-60 one-dose screen, 48 h (100 = growth as untreated, 0 = no growth, -100 = all killed). As to conditions: 10 µM unless noted. The method, then: Growth inhibition of the NCI-H522 human Non-Small Cell Lung tumor cell line is measured as a screen for anti-cancer activity. Cells are grown in 96 well plates and exposed to the test compound for 48 hours. Compounds are tested at a single concentration, which is 10^-5 M for most compounds. The reported endpoint is percent growth (GI% or GIPRCNT), where numbers from 0 - 100% represent growth inhibition, and numbers from -100% - 0 represent cell death. For example, a value of 40 represents 60% growth inhibition. A value of 0 means no net growth occurred over the course of the experiment. A value of -40 indicates 40% of cells at the beginning of the experiment died by the end of the experiment. A value of -100 means all cells are dead at the end of the experiment.
NCI-60 Human Tumor Cell Lines Screen was performed using the standard one-dose NCI protocol, which is described in more detail at https://dtp.cancer.gov/discovery_development/nci-60/default.htm.
Compounds with GIPRCNT values below 10 were considered active. Activity score was based on GIPRCNT using the following formula: […]
Score is 0 for GIPRCNT values of 100 or above, 50 for GIPRCNT values of 0, and 100 for GIPRCNT values of -100.
For the molecule `CC(=O)Oc1cc(C(C)C)c(OCCN(C)C)cc1C`, the growth is 112% (inactive) and 115% (inactive).

Consider `CSc1nc(N)c(N)c(N)n1`, for which the growth is 70.1% (inactive).

`COc1cc2c(cc1O)C(=O)CCCC2`: the growth is 70.6% (inactive).

On to `CC1CC(O)CC(C)(C)C1.CC1CC(O)CC(C)(C)C1.CC1CC(O)CC(C)(C)C1.CC1CC(O)CC(C)(C)C1.[Ti]` (stereo not given), for which the growth was 112% (inactive).

As to `O=C1c2ccccc2C(c2ccccc2)C1c1ccccc1` (stereo not given), the growth is 86.2% (inactive).

With `Cc1ccc(N)cc1S(=O)(=O)O`, the growth was 127% (inactive).

`CCCCCCCCCCCCCCCCC(=O)O`: the growth is 102% (inactive).

Regarding `COc1cc([C@@H]2c3cc4c(cc3[C@H](O)[C@H]3COC(=O)[C@@H]23)OCO4)cc(OC)c1OC`, the growth is -13.6% (active) and -44.2% (active).

As to `CCOC(=N)c1ccc(C(=N)OCC)cc1`, the growth was 97.3% (inactive).

`O=C(O)C(Cc1ccc(OS(=O)(=O)Cc2ccccc2)cc1)NS(=O)(=O)Cc1ccccc1` (stereo not given): the growth was 96.6% (inactive).

Turning to `CS(=O)(=O)OCC1NC(=O)C(COS(C)(=O)=O)NC1=O` (stereo not given), the growth is 51.3% (inactive) and 50.6% (inactive).

Consider `CCOP(=O)(OCC)/C(C#N)=C/c1c(C)[nH]c2ccccc12`, for which the growth was 87.1% (inactive).

In the case of `CC1=CC(=O)C=CC1=Nc1ccc(N(C)C)cc1`, the growth was 29.9% (inactive).

On to `Cc1cc(Cl)nc(Nc2ccccc2)n1`, for which the growth is 91% (inactive).

As for `CC1NC(C)c2ccc3ccccc3c2O1` (stereo not given), the growth is 88.6% (inactive).

As to `O=C(O)c1cccc(Br)c1`, the growth is 103% (inactive) and 85.5% (inactive).

As to `CCc1ccc(OC(=O)CCl)cc1`, the growth was 102% (inactive).

As to `COc1ccc(S(=O)(=O)c2ccc(F)cc2)cc1`, the growth is 83.3% (inactive).

For the molecule `CC(=O)c1cc2ccccc2o1`, the growth is 84.1% (inactive).

For the molecule `Nc1ccccc1SC1CC(=O)N(c2ccc(I)cc2)C1=O` (stereo not given), the growth is 77.4% (inactive).

On to `O=C(O)c1ccc2c3ccc(C(=O)O)c4c(C(=O)O)ccc(c5ccc(C(=O)O)c1c25)c43`, for which the growth was 95.3% (inactive).

For `C/C(=C\c1ccccc1)C(O)C(=O)c1nc2ccc([N+](=O)[O-])cc2[nH]c1=O` (stereo not given), the growth was 48.1% (inactive).

Take `CCOCCC(=O)O`: the growth is 102% (inactive).

With `Cc1nc2c(=O)[nH]c(=S)[nH]c2[nH]c1=O`, the growth is 105% (inactive) and 100% (inactive).

With `O=c1ccn2c(n1)OC1CC2OC1COC(c1ccccc1)(c1ccccc1)c1ccccc1` (stereo not given), the growth was 60.7% [100 µM] (inactive).

Consider `Cc1cc(O)c(C(C)C)cc1N=O`, for which the growth is 93.8% (inactive) and 74.7% (inactive).

Turning to `Clc1ccc(/C=C/c2ccc3ccccc3n2)cc1`, the growth was -38.8% (active) and 79.1% (inactive) and 76.8% (inactive).

Regarding `CN(C)C(=N)N=C(N)N`, the growth is 64.1% (inactive) and 166% (inactive).

On to `CCN(CC)C(CC(=O)c1ccccc1)C(=O)c1ccccc1` (stereo not given), for which the growth is 71.7% (inactive).

On to `CC(C)(C)OC(=O)NCCc1ccc(N)cc1`, for which the growth was 83.5% (inactive).

In the case of `O=C1C=CC[C@H](/C=C/c2ccccc2)O1`, the growth was 13.9% (inactive) and 47.5% (inactive).

With `OCCSc1ccc(Cl)cc1`, the growth was 101% (inactive) and 76.5% (inactive).

For the molecule `C/C=C(/C(=O)NC(N)=O)C(C)C`, the growth was 108% (inactive).

`CNc1ccc(O)cc1`: the growth is 96.3% (inactive) and 93% (inactive).

As to `COc1ccc2oc3cc(NCCN(C)C)ccc3c(=O)c2c1`, the growth is 65.7% (inactive).

`CCCCNC(=O)c1ccccc1C`: the growth was 93.2% (inactive).

With `O=C(O)Cc1cc(=O)[nH]n(-c2ccccc2)c1=O`, the growth was 95.4% (inactive).

In the case of `O=C(NC(CSSCC(NC(=O)OCc1ccccc1)C(=O)O)C(=O)O)OCc1ccccc1` (stereo not given), the growth was 70.3% (inactive).

As for `COC(=O)c1nc(=S)[nH]c(C(=O)OC)c1C(=O)c1ccccc1`, the growth is 103% (inactive).

For `CC(NC(=O)CCl)c1ccccc1` (stereo not given), the growth is 98% (inactive).
